# Experimental data reported in PubChem BioAssay (EPA / NIEHS).
# Active and inactive are the calls of the source. The calls were made as follows: active = hit-call score of the fitted dose curve at least 0.9, where 1 is the maximum; inactive = score below 0.9.
# Columns and labels:
# [1] = APR_HepG2_P-H2AX_72hr: Apredica 72-hour HepG2 Assay for H2AX Phosphorylation (AID 2282916); conditions: imaging, actives raise or lower the signal;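 also: phospho-histone H2A.x immunostain intensity per cell marking DNA damage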
# Method in brief: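 HepG2; cpd 0.39–200 uM ×10 conc, duplicates; 0.5% DMSO; 72 hr. Fix 3.7% formaldehyde 30 min RT, 0.5% Triton X-100 10 min. Anti-phospho-H2A.x 1:200 + Hoechst 2 ug/mL, 60 min RT; ArrayScan imaging.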
# [2] = APR_HepG2_MitoMembPot_72hr: Apredica 72-hour HepG2 Assay for Mitochondrial Membrane Potential (AID 2282917); conditions: imaging, actives raise or lower the signal
# Method in brief: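 HepG2 cells exposed 72 h to compounds at 0.39–200 uM (0.5% v/v DMSO, duplicates); MitoTracker Red CMXRos 250 nM loaded 30 min before 3.7% formaldehyde fixation, imaged by HCS fluorescence. Bidirectional fit versus DMSO.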
# [3] = APR_HepG2_MitoticArrest_72hr: Apredica 72-hour HepG2 Assay for Mitotic Arrest (AID 2282918); conditions: high-content imaging, actives raise or lower the signal
# Method in brief: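 HepG2 cells were exposed for 72 hr to compound at 0.39–200 uM (10 concentrations, duplicate) in 0.5% v/v DMSO, fixed in 3.7% formaldehyde, immunostained for phospho-histone H3 with Hoechst 33342 and imaged by high-content fluorescence; bidirectional fits versus DMSO.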
# [4] = APR_HepG2_MicrotubuleCSK_72hr: Apredica 72-hour HepG2 Assay for Microtubule CSK Stabilty (AID 2282919); conditions: HepG2 microtubule cytoskeleton, high-content imaging, actives raise or lower the signal
# Method in brief: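 HepG2 human liver cells were dosed for 72 h at ten concentrations from 0.39 to 200 uM in duplicate (0.5% v/v DMSO final). Fixed, permeabilized cells were immunostained for alpha-tubulin (Cy5) with a Hoechst counterstain and imaged at 20x.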
# [5] = APR_HepG2_P-H2AX_24hr: Apredica 24-hour HepG2 Assay for H2AX Phosphorylation (AID 2282920); conditions: high-content imaging, actives raise or lower the signal
# Method in brief: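 HepG2 human liver cells were exposed for 24 hr to compounds at 0.39–200 uM in duplicate, with 0.5% v/v DMSO final. Fixed cells were immunostained for phospho-histone H2A.x plus Hoechst 33342, imaged by HCS fluorescence, and fitted bidirectionally against DMSO.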
# [6] = APR_HepG2_StressKinase_72hr: Apredica 72-hour HepG2 Assay for Stress Kinase (AID 2282921); conditions: HepG2 stress kinase (phospho-c-Jun) imaging, actives raise or lower the signal
# Method in brief: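 Dose 0.39–200 uM (10 pts, duplicate), 0.5% DMSO; 72 h; fix 3.7% formaldehyde 30 min RT; Triton permeabilize; anti-phospho-c-Jun/Cy3 + Hoechst 60 min RT; image 20x; fit gain/loss vs DMSO.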
# [7] = APR_HepG2_StressKinase_24hr: Apredica 24-hour HepG2 Assay for Stress Kinase (AID 2282922); conditions: HepG2 stress kinase (phospho-c-Jun) imaging, actives raise or lower the signal
# Method in brief: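 HepG2 cells exposed 24 hr to compound at 0.39–200 uM (10 concentrations, duplicate), 0.5% v/v DMSO final. Fixed in 3.7% formaldehyde, permeabilized with Triton X-100, immunolabeled for phospho-c-Jun with Hoechst 33342; HCS fluorescence imaging, bidirectional fit versus DMSO.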
# [8] = APR_HepG2_MitoMass_72hr: Apredica 72-hour HepG2 Assay for Mitochondrial Mass (AID 2282924); conditions: high-content imaging, actives raise or lower the signal;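 also: MitoTracker Red CMXRos stain intensity per cell imaged as mitochondrial mass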
# Method in brief: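 HepG2 cells were exposed for 72 hr to compounds at 0.39–200 uM (ten concentrations, duplicate, 0.5% v/v DMSO final). Live cells were stained with 250 nM MitoTracker Red CMXRos for 30 min, then fixed in 3.7% formaldehyde and imaged by HCS fluorescence.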
# [9] = APR_HepG2_NuclearSize_72hr: Apredica 72-hour HepG2 Assay for Nuclear Size (AID 2282925); conditions: high-content imaging, actives raise or lower the signal
# Method in brief: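 HepG2 cells were exposed to compounds at ten concentrations from 0.39 to 200 uM (duplicate, 0.5% DMSO final) for 72 hr. After fixation in 3.7% formaldehyde, nuclei were stained with Hoechst 33342 (2 ug/mL) and imaged at 20x.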
# [10] = ATG_CRE_CIS: Attagene CIS-FACTORIAL HepG2 Assay for human cAMP Responsive Element (CRE) binding protein 3 (AID 2282926); conditions: HepG2 CRE cis-reporter, Attagene multiplexed mRNA; actives raise or lower the signal
# Method in brief: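 HepG2 cells transiently transfected with a multiplexed reporter library (CRE-driven unit among them) were dosed for 24 h. Reporter mRNA was quantified by RT-PCR, fluorescent labelling, HpaI digestion and capillary electrophoresis, with bidirectional fitting against DMSO baseline.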
# [11] = molecular target: CCAAT/enhancer-binding protein beta (Homo sapiens) (UniProt P17676); test: ATG_C_EBP_CIS: Attagene CIS-FACTORIAL HepG2 Assay for human CCAAT/Enhancer Binding Protein (C/EBP) beta (AID 2282927); conditions: HepG2 Attagene cis-factorial transcription factor reporter; actives raise or lower the signal
# Sequence of CCAAT/enhancer-binding protein beta (Homo sapiens) (P17676 whole entry, looked up): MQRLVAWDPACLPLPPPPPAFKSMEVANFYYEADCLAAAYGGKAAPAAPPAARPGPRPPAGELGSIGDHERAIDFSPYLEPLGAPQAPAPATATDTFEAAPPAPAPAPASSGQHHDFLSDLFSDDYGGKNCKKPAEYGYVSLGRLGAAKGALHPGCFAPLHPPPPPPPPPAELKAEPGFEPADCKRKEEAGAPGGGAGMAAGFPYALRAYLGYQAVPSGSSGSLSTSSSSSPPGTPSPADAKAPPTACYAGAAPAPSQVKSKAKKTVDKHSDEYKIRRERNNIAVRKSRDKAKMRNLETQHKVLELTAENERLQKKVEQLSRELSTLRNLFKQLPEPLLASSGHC
# Method in brief: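 Following a 24 h incubation with test chemical, transfected HepG2 cells yielded RNA whose reporter transcripts were quantified by RT-PCR and fluorescent capillary electrophoresis, with DMSO serving as baseline for bidirectional fitting.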
# [12] = ATG_CMV_CIS: Attagene CIS-FACTORIAL HepG2 Assay for human CMV (Internal Marker) (AID 2282928); conditions: HepG2 CMV promoter reporter, transcription factor profiling; actives raise or lower the signal;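 also: endpoint acts as a background internal control marker rather than a target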
# Method in brief: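 Cell system: HepG2, transiently transfected multiple reporter units under cis promoters. Exposure: 24 h. Detection: RT-PCR, FAM labeling, HpaI digestion, capillary electrophoresis. Analysis: bidirectional, DMSO baseline.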
# [13] = ATG_DR4_LXR_CIS: Attagene CIS-FACTORIAL HepG2 Assay for human Liver X Receptor (LXR), DR4 submotif (AID 2282929); conditions: HepG2 Attagene DR4 cis-reporter, mRNA transcription; actives raise or lower the signal
# Method in brief: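 Readout: reporter transcript fluorescence after RT-PCR and capillary electrophoresis, fitted bidirectionally against DMSO controls. Human HepG2 liver cells carried transiently transfected multiplexed reporter constructs; endogenous transcription factor activity measured 24 h post-dosing.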
# [14] = ATG_AP_1_CIS: Attagene CIS-FACTORIAL HepG2 Assay for human Activator Protein 1 (AP-1) (AID 2282931); conditions: HepG2 Attagene cis-factorial AP-1 reporter mRNA; actives raise or lower the signal
# Method in brief: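 Reporter transcripts were measured 24 h after dosing by RT-PCR and capillary electrophoresis of fluorescent fragments. Cells: HepG2 carrying transfected cis-regulated reporter constructs reading endogenous factor activity. Gain or loss fitted against DMSO.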
# [15] = ATG_AP_2_CIS: Attagene CIS-FACTORIAL HepG2 Assay for human Activator Protein 2 (AP-2) (AID 2282932); conditions: HepG2 AP-2 cis-reporter, Attagene transcription factor profiling; actives raise or lower the signal
# Method in brief: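 Bidirectional curve fitting against DMSO was applied to reporter mRNA signals from HepG2 cells 24 h after dosing. Cis-promoter reporter units, transiently transfected, were read by RT-PCR plus capillary electrophoresis.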
# [16] = molecular target: Retinoic acid receptor alpha (Homo sapiens) (UniProt P10276); test: ATG_DR5_RAR_CIS: Attagene CIS-FACTORIAL HepG2 Assay for human Retinoic Acid Receptor Alpha (RARE), DR5 submotif (AID 2282934); conditions: HepG2 Attagene cis-factorial RARE DR5 reporter, mRNA; actives raise or lower the signal;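 as to AC50: reporter responds to endogenous RAR alpha beta and gamma in HepG2 not RARA alone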
# Sequence of Retinoic acid receptor alpha (Homo sapiens) (P10276 whole entry, looked up): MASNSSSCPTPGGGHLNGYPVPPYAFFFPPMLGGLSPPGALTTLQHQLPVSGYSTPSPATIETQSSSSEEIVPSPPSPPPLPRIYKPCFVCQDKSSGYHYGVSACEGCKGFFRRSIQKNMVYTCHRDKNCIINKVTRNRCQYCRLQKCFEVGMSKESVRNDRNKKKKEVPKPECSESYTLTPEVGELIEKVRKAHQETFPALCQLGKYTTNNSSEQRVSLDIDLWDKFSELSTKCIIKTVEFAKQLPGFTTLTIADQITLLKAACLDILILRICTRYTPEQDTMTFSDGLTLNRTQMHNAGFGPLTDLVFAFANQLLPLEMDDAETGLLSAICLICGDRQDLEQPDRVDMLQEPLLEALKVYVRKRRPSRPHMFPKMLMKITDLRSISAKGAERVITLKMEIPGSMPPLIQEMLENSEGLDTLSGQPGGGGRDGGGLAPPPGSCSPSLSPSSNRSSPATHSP
# Method in brief: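 Endpoint fitted in both directions relative to DMSO as negative control. It reflects DR5 cis-element reporter mRNA induction in transiently transfected HepG2 cells, measured 24 h after dosing through RT-PCR and fluorescent capillary electrophoresis.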
# [17] = molecular target: Transcription factor E2F1 (Homo sapiens) (UniProt Q01094); test: ATG_E2F_CIS: Attagene CIS-FACTORIAL HepG2 Assay for human E2F Transcription Factor 1 (AID 2282935); conditions: HepG2 Attagene cis-reporter, E2F reporter RNA transcripts; actives raise or lower the signal
# Sequence of Transcription factor E2F1 (Homo sapiens) (Q01094 whole entry, looked up): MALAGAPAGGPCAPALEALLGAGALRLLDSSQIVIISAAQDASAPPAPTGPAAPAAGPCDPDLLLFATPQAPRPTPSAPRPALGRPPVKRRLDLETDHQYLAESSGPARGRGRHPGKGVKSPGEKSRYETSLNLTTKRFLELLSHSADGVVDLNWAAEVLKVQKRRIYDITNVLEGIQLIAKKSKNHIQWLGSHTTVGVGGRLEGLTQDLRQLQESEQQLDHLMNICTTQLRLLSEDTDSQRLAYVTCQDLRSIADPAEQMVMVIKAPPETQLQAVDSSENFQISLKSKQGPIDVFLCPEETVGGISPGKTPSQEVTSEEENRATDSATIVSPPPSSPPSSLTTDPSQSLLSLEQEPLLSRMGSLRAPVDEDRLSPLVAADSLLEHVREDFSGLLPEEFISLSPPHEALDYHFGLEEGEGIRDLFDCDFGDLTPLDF
# Method in brief: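 Multiplexed cis-reporter assay: HepG2, transient transfection, 24 h dosing, mRNA quantitation by labeled RT-PCR and CE.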
# [18] = APR_HepG2_p53Act_72hr: Apredica 72-hour HepG2 Assay for p53 Activation (AID 2282923); conditions: high-content imaging, actives raise or lower the signal;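 also: average cellular p53 protein immunofluorescence intensity in HepG2 cells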
# Method in brief: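 10-pt conc. 0.39–200 uM, duplicate, 0.5% DMSO; 72 hr exposure; 3.7% formaldehyde fix, 0.5% Triton perm; sheep anti-p53/Cy5 + Hoechst; ArrayScan 20x, 6 images/well; gain/loss fit vs DMSO.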
# [19] = molecular target: Aryl hydrocarbon receptor (Homo sapiens) (UniProt P35869); test: ATG_Ahr_CIS: Attagene CIS-FACTORIAL HepG2 Assay for human Aryl Hydrocarbon Receptor (Ahr) (AID 2282930); conditions: HepG2 AhR cis-factorial reporter transcription; actives raise or lower the signal
# Sequence of Aryl hydrocarbon receptor (Homo sapiens) (P35869 whole entry, looked up): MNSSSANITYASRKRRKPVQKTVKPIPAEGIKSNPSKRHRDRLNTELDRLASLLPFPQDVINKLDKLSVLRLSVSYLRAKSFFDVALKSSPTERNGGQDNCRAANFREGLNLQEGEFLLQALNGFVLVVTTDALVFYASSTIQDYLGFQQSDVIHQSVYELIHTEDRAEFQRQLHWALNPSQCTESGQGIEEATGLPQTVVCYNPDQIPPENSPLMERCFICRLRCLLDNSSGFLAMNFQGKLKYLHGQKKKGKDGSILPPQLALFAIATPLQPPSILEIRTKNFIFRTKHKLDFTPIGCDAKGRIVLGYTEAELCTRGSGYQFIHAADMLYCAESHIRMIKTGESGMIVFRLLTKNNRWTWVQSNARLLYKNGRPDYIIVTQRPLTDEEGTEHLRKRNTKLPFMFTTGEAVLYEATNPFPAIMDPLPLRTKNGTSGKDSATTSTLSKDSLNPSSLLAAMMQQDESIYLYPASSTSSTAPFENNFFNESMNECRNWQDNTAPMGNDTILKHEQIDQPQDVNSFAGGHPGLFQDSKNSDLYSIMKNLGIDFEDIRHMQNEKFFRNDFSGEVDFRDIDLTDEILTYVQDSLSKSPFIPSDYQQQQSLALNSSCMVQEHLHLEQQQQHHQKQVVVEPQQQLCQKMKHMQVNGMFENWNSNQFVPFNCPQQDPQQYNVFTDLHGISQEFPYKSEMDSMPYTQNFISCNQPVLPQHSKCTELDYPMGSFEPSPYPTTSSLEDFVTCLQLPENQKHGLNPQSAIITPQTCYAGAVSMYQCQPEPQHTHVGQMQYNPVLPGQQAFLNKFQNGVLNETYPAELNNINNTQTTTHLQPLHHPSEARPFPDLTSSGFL
# Method in brief: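 Values derive from bidirectional fitting against DMSO negative control. Underlying signal: cis-element reporter mRNA in transiently transfected HepG2, harvested 24 h post-dose and measured by RT-PCR plus capillary electrophoresis.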
smiles,measurement,setting,value
O=[N+]([O-])/N=C1\NCCN1Cc1ccc(Cl)nc1,outcome,[1],inactive
same,outcome,[2],inactive
same,outcome,[3],inactive
same,outcome,[4],inactive
same,outcome,[5],inactive
same,outcome,[6],inactive
same,outcome,[7],inactive
same,outcome,[8],inactive
same,outcome,[9],inactive
same,outcome,[10],inactive
same,outcome,[11],inactive
same,outcome,[12],inactive
same,outcome,[13],inactive
same,outcome,[14],inactive
same,outcome,[15],inactive
same,outcome,[16],inactive
same,outcome,[17],inactive
O=[N+]([O-])c1c(Cl)c(Cl)c(Cl)c(Cl)c1Cl,outcome,[1],inactive
same,outcome,[2],inactive
same,outcome,[3],inactive
same,outcome,[4],inactive
same,outcome,[5],inactive
same,outcome,[6],inactive
same,outcome,[7],inactive
same,outcome,[18],inactive
same,outcome,[8],inactive
same,outcome,[9],inactive
same,AC50,[10],32.2 µM (active)
same,outcome,[11],inactive
same,outcome,[12],inactive
same,outcome,[13],inactive
same,outcome,[19],inactive
same,outcome,[14],inactive
same,outcome,[15],inactive
same,AC50,[16],13.2 µM (active)
same,outcome,[17],inactive
COP(=S)(OC)Oc1ccc(SC)c(C)c1,outcome,[1],inactive
same,outcome,[2],inactive
same,outcome,[3],inactive
same,outcome,[4],inactive
same,outcome,[5],inactive
same,outcome,[6],inactive
same,outcome,[7],inactive
same,outcome,[18],inactive
same,outcome,[8],inactive
same,outcome,[9],inactive
same,outcome,[10],inactive
same,outcome,[11],inactive
same,outcome,[12],inactive
same,AC50,[13],29.2 µM (active)
same,AC50,[19],10.6 µM (active)
same,outcome,[14],inactive
same,outcome,[15],inactive
same,outcome,[16],inactive
same,outcome,[17],inactive
O=S1OCC2C(CO1)C1(Cl)C(Cl)=C(Cl)C2(Cl)C1(Cl)Cl (centres undefined),outcome,[1],inactive
same,outcome,[2],inactive
same,outcome,[3],inactive
same,AC50,[4],117 µM (active)
same,outcome,[5],inactive
same,outcome,[6],inactive
same,outcome,[7],inactive
same,outcome,[18],inactive
same,outcome,[8],inactive
same,outcome,[9],inactive
same,outcome,[10],inactive
same,outcome,[11],inactive
same,outcome,[12],inactive
same,outcome,[13],inactive
same,outcome,[19],inactive
same,outcome,[14],inactive
same,outcome,[15],inactive
same,outcome,[16],inactive
same,outcome,[17],inactive
